Assay outcomes as filed in PubChem BioAssay.
Hits are enriched below; roughly 0.34% of the tested compounds scored in any of these assays.
TRPML1 agonist: qHTS for Agonists of the Human Mucolipin Transient Receptor Potential 1 (TRPML1) | TRPML1-expressing cells, Ca2+ dye fluorescence, FDSS | activation, % (no concentration beside the values) | hit rate 0.12% among 410,000 | AID 624414, 2012; in the data active = activation above about 50%; inconclusive = mostly about 30% to 49%; also: 0% is about no effect
Target sequence (Q9GZU1 whole entry, looked up): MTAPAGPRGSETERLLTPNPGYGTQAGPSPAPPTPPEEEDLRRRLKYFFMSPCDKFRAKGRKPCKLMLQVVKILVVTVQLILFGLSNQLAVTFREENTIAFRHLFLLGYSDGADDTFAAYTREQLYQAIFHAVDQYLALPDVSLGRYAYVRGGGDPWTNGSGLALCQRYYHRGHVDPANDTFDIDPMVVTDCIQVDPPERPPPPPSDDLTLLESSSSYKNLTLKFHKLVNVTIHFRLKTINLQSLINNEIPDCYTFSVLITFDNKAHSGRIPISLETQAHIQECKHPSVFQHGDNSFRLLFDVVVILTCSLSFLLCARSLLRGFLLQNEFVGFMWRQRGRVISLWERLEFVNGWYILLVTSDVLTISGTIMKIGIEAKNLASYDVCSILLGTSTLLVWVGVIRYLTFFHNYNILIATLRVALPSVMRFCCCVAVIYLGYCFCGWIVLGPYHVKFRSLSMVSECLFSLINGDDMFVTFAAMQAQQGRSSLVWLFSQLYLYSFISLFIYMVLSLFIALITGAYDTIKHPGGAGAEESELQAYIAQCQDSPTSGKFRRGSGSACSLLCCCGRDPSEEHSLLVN
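Tetracycline-induced TRPML1-DL cells are seeded and incubated overnight before loading with a no-wash Ca2+ dye and quencher. Agonist activity is taken from the 110 s fluorescence read following compound pin-transfer on an FDSS, before EC80 54-4 challenge.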
uPA generation: qHTS for Inhibitors of Cell Surface uPA Generation. cell surface uPA generation assay, qHTS. Potency, µM (series often up to 38.3 µM), for the others: at the top dose activity change, negative = inhibition, actives largely listed as inhibitors. hit rate 0.31% among 330,000; active = well fitted inhibition curve with a large enough effect; inconclusive = small, poorly fitted or top-dose-only effect; inactive = no such curve, though single readings can be large or run the other way; tested in mouse RAW 264.7 cells; also: potency is read from the fitted curve at half-maximal effect; % is scaled to controls: 0 for no effect and ±100 for the full control effect; nearly all actives have a fitted effect of over 55% in size
miR-21 reporter: qHTS Assay for Modulators of miRNAs and/orActivators of miR-21 | HeLa miR-21 FLuc reporter, luciferase, 48 h | Potency, µM (titrated, usually from 38.3 µM), for inactives: at the top dose activity change, positive = activation, most hits filed as activators | 340,000 tested, under 10 active; active = well fitted curve in the direction sought with a large enough effect; inconclusive = small, poorly fitted or top-dose-only effect, or another doubt; inactive = no such curve, though single readings can be large or run the other way;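 also: % of control where 0% means no effect; miR-21 action dims this reporter so a rising signal means less miR-21 action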
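Compounds were titrated across several concentrations (up to approximately 40 uM) and incubated 48 hours with HeLa miR-21-FLuc reporter cells (miR-21 target sequence downstream of FLuc, endogenous miR-21). Readout was firefly luciferase luminescence after lytic detection reagent.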
TRPML1 blocker: qHTS for Inhibitors of the Human Mucolipin Transient Receptor Potential 1 (TRPML1) | activity change, negative = inhibition, % (concentration not given with the values) | TRPML1-inducible cells, Ca2+ dye fluorescence, FDSS; active compounds read low; inhibition of EC80 agonist-evoked calcium signal | Mucolipin-1 (Homo sapiens), Q9GZU1 | hit rate 0.02% among 390,000; in the data active = activity change below about -50%; inconclusive = between about -30% and that limit;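 also: stimulus is agonist 54-4 at its EC80 concentration; % is scaled to controls: 0 for no effect and ±100 for the full control effect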
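Tet-induced TRPML1-DL cells loaded with Ca8 no-wash calcium dye were read kinetically on FDSS. Compound addition was followed by EC80 agonist 54-4 (4 uM final); inhibition was read over 110 s.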
Starred values were filed as active, the others as inactive; ? = inconclusive; / = not tested or not shown.

SMILES	TRPML1 agonist	uPA generation	miR-21 reporter	TRPML1 blocker
CCOC(=O)c1cn(CC)c2cc(Cl)c([N+](=O)[O-])cc2c1=O	0	4%	-2%	1
O=[N+]([O-])c1ccc(O/N=[N+](\[O-])N2CCN(c3ccccc3)CC2)c([N+](=O)[O-])c1	1	/	/	45
O=C(NC1CCCCC1)[C@@H]1CC=C[C@@H]2CCN(Cc3ccc(Cl)c(Cl)c3)C(=O)[C@@H]21	-1	/	/	/
Cn1c(/C=C/c2ccc(Cl)cc2)c([N+](=O)[O-])c(=O)n(C)c1=O	1	5.6µM*	?	-3
COc1cc(N(C)C)c(OC)cc1/C=C1\Cc2ccccc2C1=O	78*	/	/	/
O=C(O)c1ccccc1-c1c2cc(I)c(=O)c(I)c-2oc2c(I)c(O)c(I)cc12	177*	11%	/	-90*
C=C(NNC(C)=O)c1ccc(O)cc1	0	/	/	/
O=C(Cn1nnc(-c2ccc(N3CCOCC3)cc2)n1)N1CCOCC1	0	4.5µM*	-27%	15
COc1ccc(S(=O)(=O)Nc2cc3c(C(C)=O)c(C)oc3c3ccccc23)cc1	62*	-20%	24%	-14
COc1cc2ccccc2cc1C(=O)Nc1ccc(C)cc1	/	20µM*	-25%	/
C=CC[C@]12CC=CC(=O)[C@@]1(O)O[C@H](c1ccc(OC)c(OC)c1)[C@H]2C	/	7.9µM*	/	/
O=C(COC(=O)c1ccccc1Cl)Nc1cccc(S(=O)(=O)N2CCCCC2)c1	1	/	/	-2
COc1ccccc1CNS(=O)(=O)c1ccc(-c2cnc(C3CC3)o2)cc1	2	0.28µM*	17%	-15
Cc1ccccc1OCCn1cc(C(=S)N2CCCC2)c2ccccc21	1	-6%	/	-1
CCn1c2ccccc2c2cc(NC(=O)c3cc(OC)cc(OC)c3)ccc21	0	2.2µM*	22%	11
OC(CN1CCCCC1)c1ccccc1 (centres undefined)	0	/	/	/
Cc1cc(C)nc(/N=C(\N)Nc2ccc(CC(=O)OC(C)C)cc2)n1	68*	-11%	24%	12
CC(=O)c1c(C)oc2c1cc(NS(=O)(=O)c1ccc(C(C)(C)C)cc1)c1ccccc12	28	/	23%	-25
CCc1c(C)nc(SCC(=O)CC(=O)OC(C)C)c(C#N)c1C	51*	7%	-12%	2
CCc1ccc(-c2cc(C)no2)cc1S(=O)(=O)N1CCN(c2ccccn2)CC1	-1	-10%	-2%	73
CN(CC(=O)Nc1ccc(Cl)c(C(F)(F)F)c1)C(=O)CCNC(=O)c1ccco1	-1	3%	/	22
Cc1onc(-c2ccccc2Cl)c1C(=O)N1CCN(c2ccccc2)CC1	0	-17%	-6%	-6
COc1ccccc1N1CCN(C2CCCCC2NS(=O)(=O)c2ccc(Cl)cc2)CC1 (centres undefined)	0	6%	21%	82
Cc1cccc(C(=O)NNC(=S)NC(=O)c2ccccc2)c1	70*	-4%	/	6
Cc1cc(N2CCN(c3ccc(C(F)(F)F)cc3[N+](=O)[O-])CC2)c2ccccc2n1	-1	14µM*	4%	-4
SMILES	TRPML1 agonist	uPA generation	miR-21 reporter	TRPML1 blocker
Nc1nc(=S)[nH]c2n[nH]nc12	0	/	/	/
Cc1ccc(C(=O)NNc2ncnc3c2cnn3C)cc1	0	-1%	-1%	12
CCOc1ccc(/C=C/c2ccc3ccccc3[n+]2C)cc1OCC	4	/	/	/
O=Cc1cccc(C=O)c1	0	/	/	/
Cc1ccc(C(=O)NC(=S)NNC(=O)c2ccccc2)cc1	69*	-10%	-3%	-14
Cc1ccc(NC(=O)c2ccc(C)cc2)cc1	1	2.8µM*	/	14
CCOc1ccccc1N(CC(=O)N1CCOCC1)S(=O)(=O)c1ccc(SC)cc1	105*	3%	-1%	-3
O=C(Nc1ccccc1Cl)c1ccccc1Oc1ccc(C(F)(F)F)cc1[N+](=O)[O-]	55*	-6%	11%	-21
Cc1ccc(C(=O)Nc2ccc(N3CCN(C)CC3)cc2)cc1	1	2%	-53%	-5
CC(C)(C)n1ncc2c(=O)n(Cc3cccc(C(F)(F)F)c3Cl)cnc21	2	/	/	2
C=CC[C@]12C=C(OC)C(=O)C(OC)=C1O[C@@H](c1ccc3c(c1)OCO3)[C@H]2C	/	-15%	/	/
COc1ccc(N/C(N)=N/c2nc(C)cc(C)n2)cc1	?	/	/	-3
COc1ccc(C(CCN2CCCC2)c2c(OC)cc(OC)c3c(-c4ccccc4)cc(=O)oc23)cc1 (centres undefined)	2	-11%	25%	18
Cc1cc(C)c(C(=O)OCC(=O)Nc2cccc(S(=O)(=O)N3CCCCC3)c2)c(C)c1	1	8.9µM*	/	-2
O=C(COc1ccccc1C(=O)OCC(=O)N1CCOCC1)Nc1ccc(Br)cc1	0	/	/	/
Cc1nn(Cc2c(Cl)cccc2Cl)c(C)c1NC(=O)c1cc(C(C)C)on1	0	3.2µM*	18%	-3
Cc1cc(C)nc(/N=C(\N)Nc2ccc(OCCC(C)C)cc2)n1	97*	-8%	11%	-15
CC[n+]1ccc(/C=C/c2c[nH]c3ccccc23)cc1	6	?	27%	-29
O=C(COc1ccccc1C(=O)Nc1ccccc1F)Nc1ccc(Br)cc1	0	/	/	/
Cn1ncc2c(O/N=C(\N)c3ccc(C(F)(F)F)cc3)ncnc21	-1	2.8µM*	?	0
COc1ccc(-c2c[n+](CC(=O)OC3CC(C)CCC3C(C)C)c3n2CCC3)cc1 (centres undefined)	1	6.3µM*	?	17
COc1cc(C=O)cc(OC)c1[N+](=O)[O-]	0	/	/	/
CCn1c(O)c(N=NC(=O)CNC(=O)c2ccco2)c2ccccc21	1	?	14%	-11
COc1cc([N+](=O)[O-])cc2sc(NC(C)=O)nc12	0	10µM*	-4%	4
O=C(Nc1cccc(S(=O)(=O)Nc2ccc(Cl)cc2)c1)c1ccc(Cl)nc1	5	5µM*	?	-11
SMILES	TRPML1 agonist	uPA generation	miR-21 reporter	TRPML1 blocker
CCOC(=O)c1cn(-c2c(Cl)cccc2Cl)c2cc(Cl)c([N+](=O)[O-])cc2c1=O	1	8.9µM*	-8%	-5
CC(=O)Oc1ccc(/C=C2/Oc3ccccc3C2=O)cc1	1	-8%	-51%	15
COc1cc2nc(N3CCCN(C)CC3)nc(N(C)C)c2cc1OC	0	/	/	/
Clc1ccc2nc[nH]c2c1	0	/	/	/
COc1ccc(/C=C2\Oc3ccccc3C2=O)cc1	0	7.1µM*	/	3
Cc1nc(-c2ccc(NC(=O)c3ccccc3)cc2)cs1	0	2.2µM*	18%	-2
COc1ccc(/C=C/c2c([N+](=O)[O-])c(=O)n(C)c(=O)n2C)cc1OC	0	2%	-1%	-6
O=C(/C=C/c1ccc(O)c(O)c1)OCCc1ccccc1	0	0.89µM*	/	26
Cc1ccc(S(=O)(=O)N(CC(=O)N2CCOCC2)c2ccccc2F)cc1	-1	-3%	0%	20
